Laboratory results: PubChem BioAssay (Tox21)
Inconclusive results are not listed. Entries that show only a call come without a potency. Values without a mark were called inactive. Activity calls are given as the source filed them. Unless noted, calls come from the whole dose curve; as a rule, active = well fitted curve in the direction sought with a large enough effect in the repeat runs; inconclusive = weak or mixed curves; inactive = no such curve, though single readings can be large; an effect the other way counts as inactive or inconclusive.

What was measured:
[1] = qHTS assay to identify aromatase inhibitors - cell viability counter screen (AID 743084);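 note: cells stimulated with testosterone during compound exposure; nearly all actives have a fitted effect of over 55% in size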
[2] = target: Aryl hydrocarbon receptor (Homo sapiens) (UniProt P35869); assay: qHTS assay to identify small molecule that activate the aryl hydrocarbon receptor (AhR) signaling pathway (AID 743085); note: nearly all actives have a fitted effect of over 15% in size; note: potency is the fitted concentration of half-maximal effect;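 for activation: HG2L7.5c1 human HepG2 liver cells with stably integrated DRE-driven firefly reporter; series mostly up to about 70 µM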
Aryl hydrocarbon receptor (Homo sapiens), sequence (P35869 whole entry, looked up): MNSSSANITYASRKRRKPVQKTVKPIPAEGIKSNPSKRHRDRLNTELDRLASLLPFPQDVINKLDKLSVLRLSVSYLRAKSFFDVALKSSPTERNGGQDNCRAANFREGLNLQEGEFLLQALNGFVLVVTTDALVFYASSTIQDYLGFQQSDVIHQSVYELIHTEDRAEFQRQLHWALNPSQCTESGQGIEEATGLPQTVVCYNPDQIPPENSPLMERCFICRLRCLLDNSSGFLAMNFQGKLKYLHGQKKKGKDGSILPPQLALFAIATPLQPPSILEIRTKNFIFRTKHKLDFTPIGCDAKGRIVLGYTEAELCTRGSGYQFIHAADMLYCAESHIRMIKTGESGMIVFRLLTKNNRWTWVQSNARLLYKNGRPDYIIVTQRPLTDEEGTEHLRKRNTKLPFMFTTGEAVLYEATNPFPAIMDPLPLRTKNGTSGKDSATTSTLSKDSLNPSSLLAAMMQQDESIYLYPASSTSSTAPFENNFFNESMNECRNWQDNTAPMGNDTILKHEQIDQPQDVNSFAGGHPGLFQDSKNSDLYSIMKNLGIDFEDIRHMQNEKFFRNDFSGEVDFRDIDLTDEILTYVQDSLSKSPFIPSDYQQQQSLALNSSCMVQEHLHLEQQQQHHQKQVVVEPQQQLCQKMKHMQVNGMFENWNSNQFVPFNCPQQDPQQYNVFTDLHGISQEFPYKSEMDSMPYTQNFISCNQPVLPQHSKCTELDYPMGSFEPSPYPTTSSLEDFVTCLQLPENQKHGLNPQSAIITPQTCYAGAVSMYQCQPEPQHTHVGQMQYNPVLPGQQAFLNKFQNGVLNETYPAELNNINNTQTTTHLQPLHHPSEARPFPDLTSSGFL
In short: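 24 h compound exposure, 37C, HepG2-derived HG2L7.5c1 cells with DRE-responsive luciferase. Readouts: fluorescence viability, then luminescence at room temperature after 30 min.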

[3] = qHTS assay to identify small molecule that activate the aryl hydrocarbon receptor (AhR) signaling pathway - cell viability counter screen (AID 743086);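 note: HepG2 liver cells carrying the AhR DRE luciferase reporter; series mostly up to about 70 µM; nearly all actives have a fitted effect of over 45% in size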
In short: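 Cytotoxicity counter screen: CellTiter-Fluor signal (30 min, 37 C) in 4000 HepG2 cells/well carrying the DRE-luciferase reporter, following 24 h compound exposure at 37 C.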

[4] = target: Peroxisome proliferator-activated receptor gamma (Homo sapiens) (UniProt P37231); assay: qHTS assay to identify small molecule agonists of the peroxisome proliferator-activated receptor gamma (PPARg) signaling pathway (AID 743094; active = well fitted activation curve with a large enough effect in the signal ratio in the repeat runs, not every such curve was filed as active; the % refers to the signal ratio)
Peroxisome proliferator-activated receptor gamma (Homo sapiens), sequence (P37231 whole entry, looked up): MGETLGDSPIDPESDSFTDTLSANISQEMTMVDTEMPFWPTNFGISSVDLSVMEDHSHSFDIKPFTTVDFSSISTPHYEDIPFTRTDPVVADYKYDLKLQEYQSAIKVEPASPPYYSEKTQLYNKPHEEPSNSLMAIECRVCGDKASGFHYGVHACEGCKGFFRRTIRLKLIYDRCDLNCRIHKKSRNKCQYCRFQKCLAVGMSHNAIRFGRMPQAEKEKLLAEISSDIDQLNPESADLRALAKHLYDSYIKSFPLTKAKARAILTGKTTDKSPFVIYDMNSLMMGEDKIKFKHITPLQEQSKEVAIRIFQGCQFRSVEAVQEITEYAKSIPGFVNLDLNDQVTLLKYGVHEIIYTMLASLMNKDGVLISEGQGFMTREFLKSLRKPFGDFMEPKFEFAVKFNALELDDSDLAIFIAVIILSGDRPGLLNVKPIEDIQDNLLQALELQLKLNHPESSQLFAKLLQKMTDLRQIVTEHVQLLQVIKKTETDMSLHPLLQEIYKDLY
In short: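 GeneBLAzer PPARg UAS-bla HEK293H cells were plated, rested 5 h, then exposed to compounds for 17 h at 37C. Beta-lactamase activity was read by LiveBLAzer B/G FRET substrate fluorescence after 1 h at room temperature.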

[5] = qHTS assay to identify small molecule antagonists of the peroxisome proliferator-activated receptor gamma (PPARg) signaling pathway - cell viability counter screen (AID 743194); note: nearly all actives have a fitted effect of over 55% in size
In short: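 Viability was measured as CellTiter-Glo luminescence in GeneBLAzer PPARg UAS-bla HEK293H cells. These cells had been exposed 17 h at 37 C to compounds together with rosiglitazone at 50 nM final, with the beta-lactamase readout taken in the same wells.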

[6] = qHTS assay for small molecule agonists of the antioxidant response element (ARE) signaling pathway (AID 743202; active = well fitted activation curve with a large enough effect in the signal ratio in the repeat runs, not every such curve was filed as active; the % refers to the signal ratio)
In short: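 Quantitative high-throughput format in HepG2 cells bearing an integrated ARE-beta-lactamase reporter. Compound exposure lasted 16 h at 37 C, and fluorescence was read 2 h after adding LiveBLAzer B/G substrate at room temperature.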

[7] = qHTS assay for small molecule agonists of the antioxidant response element (ARE) signaling pathway - cell viability counter screen (AID 743203; calls by dose curve; note: nearly all actives have a fitted effect of over 55% in size)
In short: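 ARE-bla HepG2 cells were plated, rested 5 h at 37C/5% CO2, then exposed to compounds in DMSO for 16 h. Viability was read as CellTiter-Glo luminescence after 30 min at room temperature, in the same wells as the ARE screen.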

[8] = qHTS assay for small molecule activators of the heat shock response signaling pathway - cell viability counter screen (AID 743209); note: nearly all actives have a fitted effect of over 50% in size
In short: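 HSE-bla HeLa cells plated overnight, then exposed to Tox21 compounds (23 nL in DMSO) for 5 h at 37 C. After the bla reporter read, CellTiter-Glo was added in the same wells and luminescence read after 30 min at room temperature.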

[9] = qHTS assay for small molecule activators of the heat shock response signaling pathway (AID 743210; active = well fitted activation curve with a large enough effect in the signal ratio in the repeat runs, with a control signal flat, not every such curve was filed as active; the % refers to the signal ratio;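 note: HeLa cells with beta-lactamase reporter driven by heat shock elements; series mostly up to about 63 µM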)
In short: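 HeLa HSE-bla cells, overnight plating; cpd in DMSO 5 h, 37 C; LiveBLAzer B/G FRET substrate 2.5 h RT; fluorescence intensity read.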

[10] = qHTS assay to identify small molecule agonists of the peroxisome proliferator-activated receptor delta (PPARd) signaling pathway - cell viability counter screen (AID 743211); note: nearly all actives have a fitted effect of over 55% in size
In short: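 Luminescent ATP viability assay (CellTiter-Glo, 30 min RT) in UAS-bla HEK293H cells carrying the PPAR delta reporter construct, 3000 cells/well, after a 17 h compound treatment at 37 C.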

[11] = target: Peroxisome proliferator-activated receptor delta (Homo sapiens) (UniProt Q03181); assay: qHTS assay to identify small molecule agonists of the peroxisome proliferator-activated receptor delta (PPARd) signaling pathway (AID 743212; calls by dose curve)
Peroxisome proliferator-activated receptor delta (Homo sapiens), sequence (Q03181 whole entry, looked up): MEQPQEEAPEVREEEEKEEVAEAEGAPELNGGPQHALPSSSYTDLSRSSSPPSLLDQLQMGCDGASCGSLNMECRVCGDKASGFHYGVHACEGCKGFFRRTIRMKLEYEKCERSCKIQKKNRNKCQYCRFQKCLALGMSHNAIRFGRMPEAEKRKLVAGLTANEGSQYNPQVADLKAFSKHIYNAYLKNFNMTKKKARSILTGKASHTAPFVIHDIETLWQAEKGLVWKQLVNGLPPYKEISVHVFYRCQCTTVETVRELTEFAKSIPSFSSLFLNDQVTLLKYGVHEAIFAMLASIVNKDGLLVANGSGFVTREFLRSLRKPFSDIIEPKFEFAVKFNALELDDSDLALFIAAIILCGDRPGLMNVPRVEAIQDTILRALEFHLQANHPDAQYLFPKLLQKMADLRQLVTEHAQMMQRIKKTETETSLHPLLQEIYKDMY
In short: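 HEK293H PPARd-bla cells; 5 h preincubation 37 C/5% CO2; compound (DMSO) 37 C; LiveBLAzer B/G FRET substrate 2 h RT; fluorescence intensity.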

[12] = qHTS assay to identify small molecule antagonists of the peroxisome proliferator-activated receptor delta (PPARd) signaling pathway - cell viability counter screen (AID 743213); note: nearly all actives have a fitted effect of over 50% in size
In short: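 Luminescence from CellTiter-Glo, added after the bla read and incubated 30 min at room temperature, gives viability of HEK293H PPARd-bla cells exposed to compounds for 17 h at 37 C with 300 nM L165041.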

[13] = qHTS assay to identify small molecule agonists of the farnesoid-X-receptor (FXR) signaling pathway - cell viability counter screen (AID 743218); note: nearly all actives have a fitted effect of over 45% in size
In short: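 FXR-UAS-bla HEK 293T cells exposed to compounds for 16 h at 37C. Cytotoxicity read in the same wells by CellTiter-Glo luminescence after 30 min at room temperature, following the beta-lactamase FRET read.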

[14] = qHTS assay to identify small molecule antagonists of the farnesoid-X-receptor (FXR) signaling pathway - cell viability counter screen (AID 743221; active = well fitted cell-killing curve with a large enough effect in the repeat runs, not every such curve was filed as active; note: nearly all actives have a fitted effect of over 50% in size)
In short: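 In GeneBLAzer FXR-UAS-bla HEK 293T cells stimulated with 50 uM chenodeoxycholic acid (final), compounds acted for 16 h at 37 C. Viability was assessed afterwards by CellTiter-Glo luminescence.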

[15] = target: Vitamin D3 receptor (Homo sapiens) (UniProt P11473); assay: qHTS assay to identify small molecule agonists of the vitamin D receptor (VDR) signaling pathway (AID 743222; calls by dose curve)
Vitamin D3 receptor (Homo sapiens), sequence (P11473 whole entry, looked up): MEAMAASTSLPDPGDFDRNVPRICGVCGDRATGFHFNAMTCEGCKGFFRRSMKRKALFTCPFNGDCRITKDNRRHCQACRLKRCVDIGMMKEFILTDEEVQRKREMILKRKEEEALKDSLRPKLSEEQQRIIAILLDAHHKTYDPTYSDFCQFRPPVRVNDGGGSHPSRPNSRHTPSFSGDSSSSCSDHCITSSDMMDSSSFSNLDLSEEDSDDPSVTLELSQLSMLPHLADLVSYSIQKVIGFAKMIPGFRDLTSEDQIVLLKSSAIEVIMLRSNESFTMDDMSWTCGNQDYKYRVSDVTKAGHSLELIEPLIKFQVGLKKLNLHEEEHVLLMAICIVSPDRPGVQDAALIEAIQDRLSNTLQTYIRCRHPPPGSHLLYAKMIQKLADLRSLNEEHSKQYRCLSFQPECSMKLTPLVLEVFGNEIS
In short: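 VDR-bla cells plated 4 h at 37 C, then exposed to compounds for 16 h at 37 C. Beta-lactamase reporter activity measured by fluorescence after 2 h room-temperature loading with LiveBLAzer B/G FRET substrate.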

[16] = target: Vitamin D3 receptor (Homo sapiens) (UniProt P11473); assay: qHTS assay to identify small molecule antagonists of the vitamin D receptor (VDR) signaling pathway (AID 743223; active = well fitted inhibition curve with a large enough effect in the signal ratio in the repeat runs, not every such curve was filed as active; the % refers to the signal ratio)
In short: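 Agonist 1alpha,25-dihydroxyvitamin D3 (3 nM in well) was added with each compound to VDR-bla cells preincubated 4 h. Cells stood 16 h at 37C, then FRET substrate 2 h at room temperature; fluorescence intensity recorded.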

[17] = target: Peroxisome proliferator-activated receptor delta (Homo sapiens) (UniProt Q03181); assay: qHTS assay to identify small molecule antagonists of the peroxisome proliferator-activated receptor delta (PPARd) signaling pathway (AID 743215; active = well fitted inhibition curve with a large enough effect in the signal ratio in the repeat runs, not every such curve was filed as active; the % refers to the signal ratio;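 note: cells stimulated with agonist L165041 at 300 nM final during compound exposure; series mostly up to about 62 µM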)
In short: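 PPARd-bla HEK293H cells (UAS-bla reporter) preincubated 5 h, then given compound plus 300 nM final L165041 agonist for 17 h at 37 C. Beta-lactamase activity read by LiveBLAzer B/G FRET substrate fluorescence after 2 h at room temperature.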

[18] = target: Bile acid receptor (Homo sapiens) (UniProt Q96RI1); assay: qHTS assay to identify small molecule antagonists of the farnesoid-X-receptor (FXR) signaling pathway (AID 743217; active = well fitted inhibition curve with a large enough effect in the signal ratio in the repeat runs, not every such curve was filed as active; the % refers to the signal ratio)
Bile acid receptor (Homo sapiens), sequence (Q96RI1 whole entry, looked up): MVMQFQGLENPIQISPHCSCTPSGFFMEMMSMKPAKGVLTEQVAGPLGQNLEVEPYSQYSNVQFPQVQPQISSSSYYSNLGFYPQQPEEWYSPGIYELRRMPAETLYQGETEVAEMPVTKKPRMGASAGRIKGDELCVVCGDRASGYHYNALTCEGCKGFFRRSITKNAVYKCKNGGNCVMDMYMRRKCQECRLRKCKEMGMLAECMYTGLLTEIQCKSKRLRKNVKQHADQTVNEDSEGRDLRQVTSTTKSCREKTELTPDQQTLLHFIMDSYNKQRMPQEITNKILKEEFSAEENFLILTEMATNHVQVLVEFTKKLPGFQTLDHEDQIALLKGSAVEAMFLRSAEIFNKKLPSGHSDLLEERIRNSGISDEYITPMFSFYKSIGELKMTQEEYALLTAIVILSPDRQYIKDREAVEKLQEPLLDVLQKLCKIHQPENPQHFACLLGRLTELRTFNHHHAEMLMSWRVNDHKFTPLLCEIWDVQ
In short: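 FXR-UAS-bla HEK 293T cells (beta-lactamase reporter) given compound plus chenodeoxycholic acid (50 uM final), 16 h at 37C. LiveBLAzer B/G FRET substrate added for 2 h at room temperature; fluorescence read.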

[19] = target: Bile acid receptor (Homo sapiens) (UniProt Q96RI1); assay: qHTS assay to identify small molecule agonists of the farnesoid-X-receptor (FXR) signaling pathway (AID 743220; active = well fitted activation curve with a large enough effect in the signal ratio in the repeat runs, not every such curve was filed as active; the % refers to the signal ratio)
In short: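 Beta-lactamase reporter under UAS control in GeneBLAzer FXR HEK 293T cells (5000/well) measured with LiveBLAzer FRET substrate after 2 h at room temperature. Compound exposure lasted 16 h at 37C.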

Row | Compound | Potency [1] | Potency [2] | Potency [3] | outcome [4] | outcome [5] | Potency [6] | Potency [7] | outcome [8] | outcome [9] | Potency [10] | outcome [11] | Potency [12] | Potency [13] | Potency [14] | outcome [15] | outcome [16] | Potency [17] | outcome [18] | outcome [19]
1 | COc1ccccc1OCC(O)CN1CCN(CC(=O)Nc2c(C)cccc2C)CC1 (stereo unspecified) | inactive | inactive | inactive | inactive | inactive | inactive | inactive | inactive | inactive | inactive | inactive | inactive | inactive | inactive | inactive |  |  |  | 
2 | CCC=O | inactive | inactive | inactive | inactive | inactive | inactive | inactive | inactive |  | inactive | inactive | inactive | inactive | inactive | inactive | inactive |  |  | 
3 | C1OCOCO1 | inactive | inactive | inactive | inactive | inactive |  | inactive | inactive | inactive | inactive | inactive | inactive |  | inactive |  |  | inactive | inactive | inactive
4 | O=C1NC(=O)[C@@]2(CCOc3ccc(F)cc32)N1 | inactive | inactive | inactive | inactive | inactive | inactive | inactive | inactive |  | inactive | inactive | inactive | inactive | inactive | inactive | inactive |  |  | 
5 | CCCCOCCOCCOCCCC | inactive | inactive | inactive | inactive | inactive |  | inactive | inactive | inactive | inactive | inactive | inactive | inactive | inactive |  |  | inactive | inactive | inactive
6 | NC(CSCC(=O)O)C(=O)O (stereo unspecified) | inactive | inactive | inactive | inactive | inactive | inactive |  | inactive | inactive | inactive | inactive | inactive |  | inactive | inactive | inactive | inactive | inactive | inactive
7 | CC(C)(C)c1nnc(NS(=O)(=O)c2ccccc2)s1 | inactive | inactive | inactive | inactive | inactive |  | inactive | inactive | inactive | inactive | inactive | inactive | inactive | inactive | inactive | inactive | inactive |  | 
8 | COCCCOCCCOC | inactive | inactive | inactive | inactive | inactive |  | inactive | inactive | inactive | inactive | inactive | inactive | inactive | inactive | inactive | inactive | inactive | inactive | inactive
9 | COc1ccc2c(c1)c(CC(=O)OCC(=O)O)c(C)n2C(=O)c1ccc(Cl)cc1 | inactive | inactive | inactive | inactive | inactive | inactive | inactive | inactive | inactive | inactive |  | inactive |  | inactive | inactive |  |  |  | 
10 | CC(=O)c1ccccc1O | inactive | inactive | inactive | inactive | inactive | inactive | inactive | inactive | inactive | inactive |  | inactive | inactive | inactive | inactive | inactive |  | inactive | inactive
11 | CO[C@]12C[C@@H](COC(=O)c3cncc(Br)c3)CN(C)[C@@H]1Cc1cn(C)c3cccc2c13 | inactive | 29.8 µM (active) | inactive | inactive | inactive | inactive | inactive | inactive | inactive | inactive |  | inactive | inactive | inactive | inactive |  |  |  | 
12 | O=C(O)CCCl | inactive | inactive | inactive | inactive | inactive | inactive | inactive | inactive | inactive | inactive |  |  | inactive | inactive | inactive |  |  |  | 
13 | O=C[C@H](O)[C@@H](O)[C@H](O)[C@H](O)CO | inactive | inactive | inactive | inactive | inactive | inactive | inactive |  | inactive | inactive |  | inactive | inactive | inactive |  |  |  |  | 
